Results filed as inconclusive are left out. Calls of active or inactive are those of the source. Unless noted, calls follow the shape of the dose curve; as a rule, active = well fitted curve in the direction sought with a large enough effect in the repeat runs; inconclusive = weak or mixed curves; inactive = no such curve, though single readings can be large; an effect the other way counts as inactive or inconclusive.
What was measured:
[1] = qHTS assay to identify small molecule agonists of the hypoxia (HIF-1) signaling pathway (AID 1224846; active = well fitted activation curve with a large enough effect in the signal ratio in the repeat runs, not every such curve was filed as active; the % refers to the signal ratio); details: HRE-bla ME-180 cells, beta-lactamase ratio, 17 h; series mostly up to 76.8 µM
In short: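 Cell line: CellSensor HRE-bla ME-180; 2,000 cells/well; 0.5% dialyzed FBS; 5 h preincubation; DMSO compound pin transfer; 17 h, 37C, 5% CO2; CCF4-AM added; bla FRET signal scored for activation.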

[2] = qHTS assay to identify small molecule agonists of H2AX - cell viability counter screen (AID 1224847; calls by dose curve; also: top concentration of the series differs between compounds; nearly all actives have a fitted effect of over 30% in size); details: CHO-K1 viability, CellTiter-Glo luminescence, 3 h; series mostly up to 154 µM
In short: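 Quantitative HTS viability measurement: CHO-K1 wild-type cells in serum (10% FBS) medium, short 3 hr drug exposure at 37C with 0.76% DMSO, CellTiter-Glo luminescent detection.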

[3] = qHTS RealTime-Glo MT Cell Viability Assay in HepG2 cells - 24 hour (AID 1224867); details: RealTime-Glo luminescence; series mostly up to 76.8 µM; also: nearly all actives have a fitted effect of over 50% in size
In short: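 HepG2 suspension premixed with RealTime-Glo reagents is plated at 600 cells per well and left 5 h at 37 C/5% CO2. Compounds in DMSO then go in, and bioluminescence reflecting viable cell number is recorded over 40 h.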

[4] = qHTS RealTime-Glo MT Cell Viability Assay in HEK293 cells - 32 hour (AID 1224868); details: RealTime-Glo luminescence; series mostly up to 76.8 µM; also: nearly all actives have a fitted effect of over 50% in size; also: potency is read from the fitted curve at half-maximal effect; as to activity change, negative = cytotoxic: top concentration of the series differs between compounds
In short: (§1)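 Reads taken at 0, 8, 16, 24, 32 and 40 h from the same wells. HEK293 cells (600/well) carried RealTime-Glo reagents from seeding, with compound added after a 5 h settle at 37 C.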

[5] = A CellTox Green Cytotoxicity Assay to monitor cytotoxicity in HEK293 cells - 0 hour (AID 1224869); details: CellTox Green fluorescence; series mostly up to 76.8 µM; also: nearly all actives have a fitted effect of over 50% in size
In short: (§2)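 Nonlytic real-time cytotoxicity: HEK293 + CellTox Green reagent plated, 5 h preincubation, pintool compound addition (23 nL in DMSO), 37 C for 40 h, fluorescence measured at successive time points.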

[6] = qHTS RealTime-Glo MT Cell Viability Assay in HepG2 cells - 40 hour (AID 1224870); details: RealTime-Glo luminescence; series mostly up to 76.8 µM; also: nearly all actives have a fitted effect of over 50% in size
In short: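 HepG2 cells (600/well) mixed with RealTime-Glo MT reagent, settled 5 h at 37 C/5% CO2 before compound addition. Nonlytic NanoLuc luminescence from viable-cell prosubstrate reduction read repeatedly during 40 h treatment at 37 C.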

[7] = A CellTox Green Cytotoxicity Assay to monitor cytotoxicity in HEK293 cells - 40 hour (AID 1224871); details: CellTox Green fluorescence; series mostly up to 76.8 µM; also: nearly all actives have a fitted effect of over 45% in size
In short: as §2

[8] = qHTS RealTime-Glo MT Cell Viability Assay in HEK293 cells - 16 hour (AID 1224872); details: RealTime-Glo luminescence; series mostly up to 76.8 µM; also: nearly all actives have a fitted effect of over 50% in size; also: potency is read from the fitted curve at half-maximal effect; as to activity change, negative = cytotoxicity: top concentration of the series differs between compounds
In short: as §1
% is scaled to controls: 0 for no effect and ±100 for the full control effect.

O=C(/N=N/C(=O)OCc1ccccc1)OCc1ccccc1
inactive: outcome [1] | Potency [2] | outcome [3] | Potency [4] | outcome [5] | outcome [6] | Potency [7] | Potency [8]

CCCCCCOc1ccccc1C(N)=O
inactive: outcome [1] | Potency [2] | outcome [3] | outcome [5] | outcome [6] | Potency [7]

CC(C)c1ccc2cc(C(C)C)ccc2c1
inactive: outcome [1] | Potency [2] | outcome [3] | outcome [5] | outcome [6] | Potency [7] | Potency [8]

O=C(O)CCSSCCC(=O)O
inactive: outcome [1] | Potency [2] | outcome [3] | Potency [4] | outcome [5] | outcome [6] | Potency [7] | Potency [8]

CC(C)CCCC(C)(C)O
inactive: outcome [1] | Potency [2] | outcome [3] | Potency [4] | outcome [5] | outcome [6] | Potency [7] | Potency [8]

Oc1cn2c(n1)Nc1ccc(Cl)c(Cl)c1C2
inactive: activation [1] -0.566% [at 15.8 µM] | activity change, negative = cytotoxicity [2] 0.633% [at 31.6 µM] | activity change, negative = cytotoxicity [3] -0.765% [at 15.8 µM] | activity change, negative = cytotoxic [4] 9.1% [at 15.8 µM] | cytotoxicity [5] 0.503% [at 15.8 µM] | activity change, negative = cytotoxic [6] -4.5% [at 15.8 µM] | activity change, negative = cytotoxicity [8] 6.18% [at 15.8 µM]

O=C(CCN1CCN(CCO)CC1)N1c2ccccc2Sc2ccc(C(F)(F)F)cc21
inactive: outcome [1] | Potency [2] | outcome [3] | outcome [5] | outcome [6] | Potency [7] | Potency [8]

O=C(O)Cc1ccc(Cl)cc1Cl
inactive: outcome [1] | Potency [2] | outcome [3] | Potency [4] | outcome [5] | Potency [7] | Potency [8]

CC(CO)c1ccccc1 (stereo unspecified)
inactive: outcome [1] | Potency [2] | outcome [3] | Potency [4] | outcome [5] | outcome [6] | Potency [7] | Potency [8]

C=COCCOCCOCCOC=C
inactive: outcome [1] | Potency [2] | outcome [3] | Potency [4] | outcome [6] | Potency [7] | Potency [8]

CC(C)C(=O)OCCc1ccccc1
inactive: outcome [1] | Potency [2] | outcome [3] | Potency [4] | outcome [5] | outcome [6] | Potency [8]

Cc1ccc2ccc(Cl)cc2n1
inactive: outcome [1] | Potency [2] | outcome [3] | Potency [4] | outcome [6] | Potency [7] | Potency [8]

Cc1ccc(C=O)cc1C
inactive: outcome [1] | Potency [2] | outcome [3] | Potency [4] | outcome [5] | outcome [6] | Potency [7] | Potency [8]

CC(N)C(=O)OC(C)(C)Cc1ccc(Cl)cc1 (stereo unspecified)
inactive: outcome [1] | Potency [2] | outcome [3] | Potency [4] | outcome [6] | Potency [8]

O=C(OCC(O)CO)c1ccccc1Nc1ccnc2c(C(F)(F)F)cccc12 (stereo unspecified)
inactive: outcome [1] | Potency [2] | outcome [3] | outcome [5] | outcome [6] | Potency [7]
active: Potency [4] 4.25 µM | Potency [8] 5.35 µM

Brc1ccc(-c2ccccc2)cc1
inactive: outcome [1] | Potency [2] | outcome [3] | outcome [5] | outcome [6] | Potency [7] | Potency [8]

O=C1CC(c2ccc(Cl)cc2)CC(=O)N1
inactive: outcome [1] | Potency [2] | outcome [3] | Potency [4] | outcome [5] | outcome [6] | Potency [8]

C=CCCCCCCCCCCCC
inactive: outcome [1] | Potency [2] | outcome [3] | Potency [4] | outcome [5] | outcome [6] | Potency [8]

O=C1CCCC(=O)O1
inactive: outcome [1] | Potency [2] | outcome [3] | Potency [4] | outcome [6] | Potency [7] | Potency [8]

CC(C)=O
inactive: outcome [1] | Potency [2] | outcome [3] | Potency [4] | outcome [6] | Potency [7] | Potency [8]

COc1ccc(S(=O)(=O)N2c3ccc(Cl)cc3[C@@](O)(c3ccccc3Cl)[C@H]2C(=O)N2CCC[C@@H]2C(N)=O)cc1OC
inactive: outcome [1] | Potency [2] | outcome [3] | outcome [5] | outcome [6]

Nc1ncnc(Nc2ccccc2)n1
inactive: outcome [1] | Potency [2] | outcome [3] | Potency [4] | outcome [5] | outcome [6] | Potency [8]

C[C@H](N)[C@H](O)c1cccc(O)c1
inactive: outcome [1] | Potency [2] | outcome [3] | Potency [4] | outcome [5] | outcome [6] | Potency [7] | Potency [8]

CC(=O)Nc1cccc(C)c1
inactive: outcome [1] | Potency [2] | outcome [3] | outcome [5] | outcome [6] | Potency [7]

CC(CN)CC(C)(C)CCN (stereo unspecified)
inactive: outcome [1] | Potency [2] | outcome [3] | Potency [4] | outcome [5] | outcome [6] | Potency [8]

O=S(=O)(O)c1cc(O)c2ccc(Nc3ccccc3)cc2c1
inactive: outcome [1] | Potency [2] | outcome [3] | Potency [4] | outcome [5] | outcome [6] | Potency [8]

COc1cc2c(cc1OC)C(=O)CC2
inactive: outcome [1] | Potency [2] | outcome [3] | outcome [5] | outcome [6] | Potency [7] | Potency [8]

From PubChem BioAssay (Tox21)
